From PubChem BioAssay (Tox21)
Values joined by “and” are separate entries in the source; they are usually repeats but may differ in a detail not shown here. Identical values can stand only once. Results filed as inconclusive are left out. Some structures have more than one record in an assay (separate samples or runs), and their calls can disagree. Active and inactive are the calls of the source. Unless noted, calls come from the whole dose curve; as a rule, active = well fitted curve in the direction sought with a large enough effect in the repeat runs; inconclusive = weak or mixed curves; inactive = no such curve, though single readings can be large; an effect the other way counts as inactive or inconclusive.

Tests used:
[1] = qHTS assay to identify small molecule antagonists of the thyroid receptor (TR) signaling pathway - cell viability counter screen (AID 743064); note: nearly all actives have a fitted effect of over 50% in size
How it was run: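 CellTiter-Fluor readout, 30 min at 37 °C/5% CO2, following 23.5 h incubation of GH3.TRE-Luc cells with test compound and 1 nM T3 (final).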

[2] = qHTS assay to identify small molecule antagonists of the thyroid receptor (TR) signaling pathway (AID 743065); note: series mostly up to about 70 µM; nearly all actives have a fitted effect of over 55% in size
How it was run: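 GH3.TRE-Luc rat pituitary cells carrying two TR response elements driving luciferase were plated for 4 h, given compound plus 1 nM T3 (final), and incubated 23.5 h at 37 C. ONE-Glo luminescence measured reporter inhibition; CellTiter-Fluor fluorescence tracked cytotoxicity.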

[3] = tested on: thyroid hormone receptor (rat, GH3 cells); assay: qHTS assay to identify small molecule agonists of the thyroid receptor (TR) signaling pathway (AID 743066; calls by dose curve)
[4] = qHTS assay to identify small molecule antagonists of the estrogen receptor alpha (ER-alpha) signaling pathway - cell viability counter screen (AID 743074; calls by dose curve; note: nearly all actives have a fitted effect of over 45% in size)
[5] = target: Estrogen receptor (Homo sapiens) (UniProt P03372); assay: qHTS assay to identify small molecule agonists of the estrogen receptor alpha (ER-alpha) signaling pathway (AID 743075; calls by dose curve)
[6] = target: Estrogen receptor (Homo sapiens) (UniProt P03372); assay: qHTS assay to identify small molecule agonists of the estrogen receptor alpha (ER-alpha) signaling pathway using the BG1 cell line (AID 743079); note: nearly all actives have a fitted effect of over 20% in size
[7] = qHTS assay to identify small molecule antagonists of the estrogen receptor alpha (ER-alpha) signaling pathway using the BG1 cell line (AID 743080; calls by dose curve;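 note: BG1 cells stimulated with 17beta-estradiol alongside compound; series mostly up to about 70 µM; nearly all actives have a fitted effect of over 25% in size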)
How it was run: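 Luminescence from a 4×ERE-luciferase reporter in BG1-Luc-4E2 cells served as read-out. Cells, pre-cultured 5 days in stripped-serum phenol-red-free medium, were exposed to compound with 17beta-estradiol co-stimulation for 21.5 h at 37 C.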

[8] = qHTS assay to identify small molecule antagonists of the estrogen receptor alpha (ER-alpha) signaling pathway using the BG1 cell line - cell viability counter screen (AID 743081);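 note: compound given together with 17beta-estradiol as the ER stimulus; series mostly up to about 70 µM; nearly all actives have a fitted effect of over 45% in size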
Aromatase (Homo sapiens) = Aromatase (Homo sapiens) (UniProt P11511); assay: qHTS assay to identify aromatase inhibitors (AID 743083); note: series mostly up to about 70 µM; nearly all actives have a fitted effect of over 55% in size
[9] = qHTS assay to identify aromatase inhibitors - cell viability counter screen (AID 743084);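 note: cells stimulated with testosterone during compound exposure; nearly all actives have a fitted effect of over 55% in size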
[10] = target: Aryl hydrocarbon receptor (Homo sapiens) (UniProt P35869); assay: qHTS assay to identify small molecule that activate the aryl hydrocarbon receptor (AhR) signaling pathway (AID 743085); note: nearly all actives have a fitted effect of over 15% in size; note: potency is the fitted concentration of half-maximal effect;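 for activation: HG2L7.5c1 human HepG2 liver cells with stably integrated DRE-driven firefly reporter; series mostly up to about 70 µM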
How it was run: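 Stably transfected human liver carcinoma cells (HG2L7.5c1; 20 DRE-firefly luciferase) were incubated 5 h, dosed, and kept 24 h at 37C. Agonism was scored from increased luciferase luminescence.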

[11] = qHTS assay to identify small molecule that activate the aryl hydrocarbon receptor (AhR) signaling pathway - cell viability counter screen (AID 743086);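 note: HepG2 liver cells carrying the AhR DRE luciferase reporter; series mostly up to about 70 µM; nearly all actives have a fitted effect of over 45% in size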
How it was run: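 HepG2-AhR-luc (HG2L7.5c1) cells, 4000/well, were preincubated 5 h at 37C, exposed to compound in qHTS format for 24 hr at 37C, then given CellTiter-Fluor for 30 min; viability was read as fluorescence in the reporter wells.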

[12] = target: Peroxisome proliferator-activated receptor gamma (Homo sapiens) (UniProt P37231); assay: qHTS assay to identify small molecule agonists of the peroxisome proliferator-activated receptor gamma (PPARg) signaling pathway (AID 743094; active = well fitted activation curve with a large enough effect in the signal ratio in the repeat runs, not every such curve was filed as active; the % refers to the signal ratio)
How it was run: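 GeneBLAzer PPARg UAS-bla HEK293H cells were plated, rested 5 h, then exposed to compounds for 17 h at 37C. Beta-lactamase activity was read by LiveBLAzer B/G FRET substrate fluorescence after 1 h at room temperature.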

[13] = target: Peroxisome proliferator-activated receptor gamma (Homo sapiens) (UniProt P37231); assay: qHTS assay to identify small molecule antagonists of the peroxisome proliferator-activated receptor gamma (PPARg) signaling pathway (AID 743191; calls by dose curve; note: series mostly up to about 63 µM; nearly all actives have a fitted effect of over 30% in size)
How it was run: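 GeneBLAzer PPARg UAS-bla HEK293H cells carrying a UAS-driven beta-lactamase reporter were plated at 3000 cells/well, preincubated 5 h at 37C, then given compound for 17 h at 37C; LiveBLAzer B/G FRET substrate was read after 1 h at room temperature.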

[14] = qHTS assay to identify small molecule antagonists of the peroxisome proliferator-activated receptor gamma (PPARg) signaling pathway - cell viability counter screen (AID 743194); note: nearly all actives have a fitted effect of over 55% in size
How it was run: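 PPARg-UAS-bla HEK293H cells were plated, rested 5 h at 37 C, then treated with compounds plus rosiglitazone (50 nM final) for 17 h at 37 C; viability was then read by CellTiter-Glo luminescence after 30 min at room temperature.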

[15] = qHTS assay for small molecule agonists of the antioxidant response element (ARE) signaling pathway (AID 743202; active = well fitted activation curve with a large enough effect in the signal ratio in the repeat runs, not every such curve was filed as active; the % refers to the signal ratio)
How it was run: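 Read-out: LiveBLAzer B/G FRET substrate fluorescence after 2 h at room temperature, following 16 h compound treatment at 37 C of HepG2 cells carrying an ARE-driven beta-lactamase reporter.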

[16] = qHTS assay for small molecule agonists of the antioxidant response element (ARE) signaling pathway - cell viability counter screen (AID 743203; calls by dose curve; note: nearly all actives have a fitted effect of over 55% in size)
How it was run: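 ARE-bla HepG2 cells were plated, rested 5 h at 37C/5% CO2, then exposed to compounds in DMSO for 16 h. Viability was read as CellTiter-Glo luminescence after 30 min at room temperature, in the same wells as the ARE screen.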

[17] = qHTS assay for small molecule activators of the heat shock response signaling pathway - cell viability counter screen (AID 743209); note: nearly all actives have a fitted effect of over 50% in size
How it was run: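 HSE-bla HeLa cells plated overnight, then exposed to Tox21 compounds (23 nL in DMSO) for 5 h at 37 C. After the bla reporter read, CellTiter-Glo was added in the same wells and luminescence read after 30 min at room temperature.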

[18] = qHTS assay for small molecule activators of the heat shock response signaling pathway (AID 743210; active = well fitted activation curve with a large enough effect in the signal ratio in the repeat runs, with a control signal flat, not every such curve was filed as active; the % refers to the signal ratio; note: series mostly up to about 63 µM)
How it was run: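 HSE-bla HeLa cells (beta-lactamase reporter under heat shock response elements) were exposed to compounds for 5 h at 37 C, then loaded with LiveBLAzer B/G FRET substrate for 2.5 h at room temperature before fluorescence reading.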

[19] = target: Estrogen receptor (Homo sapiens) (UniProt P03372); assay: qHTS assay to identify small molecule antagonists of the estrogen receptor alpha (ER-alpha) signaling pathway (AID 743069; active = well fitted curve in the direction sought with a large enough effect in the signal ratio in the repeat runs, not every such curve was filed as active; the % refers to the signal ratio)
How it was run: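 HEK293 cells stably carrying an ER-alpha-UAS-bla beta-lactamase reporter were pre-cultured overnight in 2% charcoal-stripped FBS medium. Test compounds in DMSO were added together with 17beta-estradiol for 18 hr at 37C. Read-out was fluorescence after 2 hr with LiveBLAzer B/G FRET substrate at room temperature.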

Measured: Potency

Sequence of Aryl hydrocarbon receptor (Homo sapiens) (P35869 whole entry, looked up): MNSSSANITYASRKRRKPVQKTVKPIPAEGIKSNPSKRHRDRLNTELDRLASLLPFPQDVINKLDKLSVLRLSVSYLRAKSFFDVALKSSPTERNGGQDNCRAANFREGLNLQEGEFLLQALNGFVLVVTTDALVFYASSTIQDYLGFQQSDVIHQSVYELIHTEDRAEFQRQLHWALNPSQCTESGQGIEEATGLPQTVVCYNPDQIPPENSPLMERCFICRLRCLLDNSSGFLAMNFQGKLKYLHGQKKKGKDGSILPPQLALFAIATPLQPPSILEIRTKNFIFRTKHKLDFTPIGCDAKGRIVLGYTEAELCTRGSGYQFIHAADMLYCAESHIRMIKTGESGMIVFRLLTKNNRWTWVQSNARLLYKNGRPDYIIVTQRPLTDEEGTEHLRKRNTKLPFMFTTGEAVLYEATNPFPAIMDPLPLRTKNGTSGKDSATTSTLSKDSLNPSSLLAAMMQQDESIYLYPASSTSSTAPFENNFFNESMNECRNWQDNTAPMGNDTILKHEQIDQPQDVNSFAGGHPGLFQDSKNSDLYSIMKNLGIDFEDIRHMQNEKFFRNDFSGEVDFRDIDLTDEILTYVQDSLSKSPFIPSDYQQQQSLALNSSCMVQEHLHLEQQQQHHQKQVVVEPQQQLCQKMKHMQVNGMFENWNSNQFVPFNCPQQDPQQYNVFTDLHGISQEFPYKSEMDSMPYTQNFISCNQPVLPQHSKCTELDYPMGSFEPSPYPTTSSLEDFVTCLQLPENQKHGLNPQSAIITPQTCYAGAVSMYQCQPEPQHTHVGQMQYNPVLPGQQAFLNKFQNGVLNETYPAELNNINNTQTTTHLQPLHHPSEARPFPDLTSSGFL
Sequence of Peroxisome proliferator-activated receptor gamma (Homo sapiens) (P37231 whole entry, looked up): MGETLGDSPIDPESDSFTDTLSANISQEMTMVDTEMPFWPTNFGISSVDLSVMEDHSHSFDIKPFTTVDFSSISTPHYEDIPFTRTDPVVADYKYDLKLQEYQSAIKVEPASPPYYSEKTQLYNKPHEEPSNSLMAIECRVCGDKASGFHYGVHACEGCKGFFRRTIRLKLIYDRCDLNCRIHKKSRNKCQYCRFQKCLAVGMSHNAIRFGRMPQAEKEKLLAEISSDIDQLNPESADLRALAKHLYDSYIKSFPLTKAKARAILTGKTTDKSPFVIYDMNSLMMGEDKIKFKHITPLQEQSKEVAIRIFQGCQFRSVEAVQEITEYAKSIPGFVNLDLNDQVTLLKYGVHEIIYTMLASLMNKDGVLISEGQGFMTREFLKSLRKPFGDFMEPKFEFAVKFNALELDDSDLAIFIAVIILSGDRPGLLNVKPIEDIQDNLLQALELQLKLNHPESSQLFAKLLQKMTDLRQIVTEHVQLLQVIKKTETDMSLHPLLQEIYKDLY
Sequence of Estrogen receptor (Homo sapiens) (P03372 whole entry, looked up): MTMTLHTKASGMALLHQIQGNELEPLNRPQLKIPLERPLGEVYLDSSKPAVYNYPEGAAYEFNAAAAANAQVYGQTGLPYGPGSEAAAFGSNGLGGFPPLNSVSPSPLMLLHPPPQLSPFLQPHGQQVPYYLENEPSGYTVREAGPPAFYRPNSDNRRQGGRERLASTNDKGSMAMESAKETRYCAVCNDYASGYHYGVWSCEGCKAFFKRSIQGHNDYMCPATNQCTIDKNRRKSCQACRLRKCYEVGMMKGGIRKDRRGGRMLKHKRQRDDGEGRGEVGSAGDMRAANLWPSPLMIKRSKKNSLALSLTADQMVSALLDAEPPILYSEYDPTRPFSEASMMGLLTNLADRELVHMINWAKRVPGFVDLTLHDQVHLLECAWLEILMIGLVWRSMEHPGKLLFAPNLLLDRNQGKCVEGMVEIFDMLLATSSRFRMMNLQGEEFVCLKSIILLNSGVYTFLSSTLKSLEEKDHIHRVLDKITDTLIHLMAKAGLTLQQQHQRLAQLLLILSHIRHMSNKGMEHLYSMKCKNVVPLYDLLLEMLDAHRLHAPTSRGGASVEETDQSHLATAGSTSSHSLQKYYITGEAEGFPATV
Sequence of Aromatase (Homo sapiens) (P11511 whole entry, looked up): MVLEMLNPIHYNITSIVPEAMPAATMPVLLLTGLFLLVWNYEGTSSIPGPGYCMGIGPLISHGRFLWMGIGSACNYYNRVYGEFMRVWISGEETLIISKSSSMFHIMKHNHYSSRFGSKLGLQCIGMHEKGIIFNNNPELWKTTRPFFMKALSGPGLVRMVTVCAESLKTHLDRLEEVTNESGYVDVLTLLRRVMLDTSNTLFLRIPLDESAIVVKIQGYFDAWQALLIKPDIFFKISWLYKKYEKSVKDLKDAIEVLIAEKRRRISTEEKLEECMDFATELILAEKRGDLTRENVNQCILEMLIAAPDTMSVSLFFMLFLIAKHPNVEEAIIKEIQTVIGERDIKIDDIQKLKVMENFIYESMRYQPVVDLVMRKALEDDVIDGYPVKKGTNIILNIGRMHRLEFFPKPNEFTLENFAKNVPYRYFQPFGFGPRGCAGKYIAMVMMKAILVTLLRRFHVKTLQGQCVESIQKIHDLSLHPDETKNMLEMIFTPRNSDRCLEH

c1ccc2scnc2c1
inactive and 19.3 µM (active): [10]
not listed: [19]
inactive: all other assays above

C=C(C)C(=O)O[C@H]1C[C@@H]2CC[C@@]1(C)C2(C)C
not listed: [12] | [17] | [19]
inactive: all other assays above

c1c[nH]cn1
not listed: [12] | [15] | [17]
inactive: all other assays above

CCCCN(CCCC)CCCC
not listed: [11] | [12] | [13]
inactive: all other assays above

CC(=O)c1ccccc1
not listed: [12] | [17]
inactive: all other assays above

O=C(O)CC(C(=O)O)C(CC(=O)O)C(=O)O (centres undefined)
not listed: [19]
inactive: all other assays above

FC(F)(F)c1ccc(Cl)c(Cl)c1
not listed: [12] | [19]
inactive: all other assays above

O=S(=O)(O)c1ccc2ccccc2c1
not listed: [10]
inactive: all other assays above
